Compound activity from PubChem.
Most compounds without a hit are left out; they make up all but 19% or so of the library.
TDP1 block = blocks human tyrosyl-DNA phosphodiesterase 1; recombinant TDP1, AlphaScreen DNA substrate cleavage; hit rate 0.28% among 350,000; AID 485290; Q9NUW8; Potency, µM (highest dose often 130 µM), for inactives: top-dose activity change, negative = inhibition, actives largely listed as inhibitors; also: nearly all actives have a fitted effect of over 40% in size
Target sequence (Q9NUW8 whole entry, looked up): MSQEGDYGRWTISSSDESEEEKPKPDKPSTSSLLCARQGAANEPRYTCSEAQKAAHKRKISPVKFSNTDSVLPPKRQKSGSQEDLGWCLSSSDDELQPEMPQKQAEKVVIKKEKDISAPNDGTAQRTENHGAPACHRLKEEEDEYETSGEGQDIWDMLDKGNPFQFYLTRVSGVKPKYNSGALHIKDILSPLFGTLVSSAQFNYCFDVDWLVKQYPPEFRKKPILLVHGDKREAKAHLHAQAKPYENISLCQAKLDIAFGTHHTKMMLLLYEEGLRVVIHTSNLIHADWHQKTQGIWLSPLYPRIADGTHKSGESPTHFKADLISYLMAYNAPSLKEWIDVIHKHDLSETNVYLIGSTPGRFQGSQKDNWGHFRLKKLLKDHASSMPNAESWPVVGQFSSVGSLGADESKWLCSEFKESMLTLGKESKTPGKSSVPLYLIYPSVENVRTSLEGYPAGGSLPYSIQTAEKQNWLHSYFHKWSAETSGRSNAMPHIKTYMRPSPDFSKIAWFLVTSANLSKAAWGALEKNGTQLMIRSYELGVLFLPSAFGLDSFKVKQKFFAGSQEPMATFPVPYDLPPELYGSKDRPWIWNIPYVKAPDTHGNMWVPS
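Compounds were preincubated with Tdp1 (1 nM final) for 15 min at room temperature before substrate (15 nM final) started a 5 min reaction; beads (10 ug/ml final) were then added for 10 min before AlphaScreen detection.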
Gal4-VP16 FLuc = counter-screen for ROR gamma inhibitors: Gal4-VP16 reporter; Drosophila S2 Gal4-VP16 UAS-luciferase, luminescence, 20 h; Potency, µM (top dose mostly 53.6 µM), without a hit: at the highest dose activity, negative = inhibition, usual class: inhibitors; hit rate 3.5% among 310,000; AID 2546;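 also: Gal4-VP16 expression switched on by copper sulfate through the metallothionein promoter; nearly all actives have a fitted effect of over 50% in size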
TDP1 cell CPT = DT40-hTDP1 cell growth loss with CPT | chicken DT40 Tdp1-/-;hTDP1 cells + 20 nM CPT, ATP luminescence, 48 h | Potency, µM (titrated, usually from 46.2 µM), for inactives: at the highest dose activity change, negative = growth inhibition, actives largely listed as inhibitors | hit rate 12% among 420,000; also: nearly all actives have a fitted effect of over 55% in size
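Cell growth measured by CellTiter-Glo luminescence after a minimum 48 h, 37 C compound exposure with 20 nM CPT in Tdp1-knockout DT40 cells stably expressing hTDP1, seeded 400/well; qHTS titration format.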
RORg inh = inhibitors of mouse ROR gamma transcriptional activity; Drosophila S2 Gal4-RORgamma UAS-luciferase reporter, 20 h; Potency, µM (top dose mostly 53.6 µM), without a hit: at the top dose activity change, negative = inhibition, actives largely listed as inhibitors; hit rate 5.4% among 310,000; AID 2551; also: nearly all actives have a fitted effect of over 60% in size
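Drosophila S2 cells stably expressing Gal4-DBD/mouse RORγ fusion under metallothionein promoter plus UAS-luciferase; compound 1 h, then 700 uM CuSO4 induction for 20 h at ambient temperature; inhibition read as reduced luminescence.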
TDP1 cell noCPT = qHTS for Inhibitors of human tyrosyl-DNA phosphodiesterase 1 (TDP1): qHTS in cells in absence of CPT | Potency, µM (doses to about 46.2 µM), for inactives: top-dose activity change, negative = growth inhibition, hits mostly inhibitors | hit rate 15% among 420,000 | DT40 Tdp1-/- hTDP1 cells, no CPT, ATP luminescence, 48 h; also: nearly all actives have a fitted effect of over 55% in size
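Growth of hTDP1-complemented DT40 Tdp1-knockout cells is measured by ATP luminescence after at least 48 hr compound exposure at 37 °C, with DMSO substituting for the 20 nM CPT used in the parallel screen.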
Active calls of the source: *; ? = inconclusive; . = not tested or not shown; [ ] = dose if it differs, or a comment. Calls follow the shape of the dose curve; as a rule, active = well fitted curve in the direction sought with a large enough effect; inconclusive = small, poorly fitted or top-dose-only effect, or another doubt; inactive = no such curve, though single readings can be large; an effect the other way counts as inactive or inconclusive. % is scaled to controls: 0 for no effect and ±100 for the full control effect; potency is read from the fitted curve at half-maximal effect.

SMILES | TDP1 block | Gal4-VP16 FLuc | TDP1 cell CPT | RORg inh | TDP1 cell noCPT
COc1ccccc1-n1ccnc(SCC(=O)NCc2ccccc2Cl)c1=O | 7% | . | ? | . | ?
COc1ccc(NC(=O)Cn2nnc(C(=O)NCCc3ccccc3)c2N)c(OC)c1 | -20% | ? | -5% | ? | 19%
Cc1cccc(NS(=O)(=O)c2cccs2)c1 | 6% | -6% | 1% | 16% | 6%
CCOC(=O)C1CCN(C(=O)Cn2cnc3sc(C)c(S(=O)(=O)N4CCOCC4)c3c2=O)CC1 | 7% | -4% | 5% | -11% | -18%
Cc1sc2ncnc(N3CCC(C(=O)Nc4cc(S(C)(=O)=O)ccc4Cl)CC3)c2c1C | -3% | . | 13µM* | . | 18µM*
COc1ccc(C2CC(c3cccs3)=NN2C(=O)CSc2nncn2C)cc1OC (stereo not drawn) | -1% | 0% | 5% | 6% | 11%
COc1ccc(NC2=NC(=S)N(c3ccc(C)cc3)C23CCCCC3)cc1 | -14% | -6% | ? | 0.56µM* | ?
COc1cc(/C=N/NC(=O)Cn2nc([N+](=O)[O-])cc2C)cc(Br)c1OCc1ccccc1 | 1% | 6% | 26µM* | 1% | ?
O=C(Nc1ccc(N2CCOCC2)c(Cl)c1)c1ccccc1F | -7% | ? | 2% | 9% | -21%
Nc1cccc(-c2nc3ncccc3o2)c1 | 1% | -2% | -26% | ? | -13%
COc1ccc(-c2ccc(C(=O)NCc3ccccc3)c3occc23)c(C)c1 | . | . | 23µM* | . | ?
O=C(CCc1c[nH]c2ccccc12)OCc1ccc(Br)cc1 | 2% | 17% | -17% | 34% | -27%
CC(C)(C)OC(=O)NCCCC[C@H](NC(=O)c1[nH]cnc1C(=O)Nc1ccc(Cl)cc1)C(=O)OC(C)(C)C | 9% | ? | ? | ? | 16µM*
C=CCc1cccc(CNc2nc3ccccc3n2CCC)c1O | 2% | ? | ? | -1% | 23µM*
CCCc1nc(SCC(=O)Nc2nnc(SCC)s2)c2c(=O)n(C)c(=O)n(C)c2n1 | . | 1% | 4.1µM* | -4% | 2.9µM*
O=C(c1cnccn1)N1CCC[C@@]2(CCN(Cc3ccccc3)C2)C1 | . | -8% | 10% | 0% | 24%
CN(C(=O)c1ccccc1C(=O)OCC(=O)c1ccc(F)c(F)c1)C1CCCCC1 | 0% | . | ? | . | 26µM*
COc1cc(-c2cc(C)c3cccc(OC)c3n2)cc2c1OCCN(C(=O)CCn1ccc(C)n1)C2 | . | . | -16%[9.04 µM] | . | 23µM*
Fc1ccc(F)c(C2=NNC(=Nc3ccccc3F)SC2)c1 | 0% | ? | ? | ? | 16µM*
O=C(NNc1c2ccccc2nc2ccccc12)c1ccc(O)cc1 | 4% | ? | 13µM* | -29% | ?
Cc1cc(/C=N\NC(=O)c2cccs2)c(C)n1-c1ccc2ncccc2c1 | 9% | ? | 13µM* | ? | 10µM*
COc1ccc(CCNC(=O)COc2nncc3ccccc23)cc1 | -5% | -2% | 5% | -1% | 20%
COc1ccc(OC)c(C2=NOC(C(=O)NCCN3CCOCC3)C2)c1 (stereo not drawn) | 6% | 9% | 3% | -29% | -4%
CCOC(=O)c1cc2c(=O)n3ccccc3nc2n(CC2CCCO2)c1=NC(=O)c1ccc(C)cc1 (stereo not drawn) | -3% | . | -24% | . | -28%
CCOC(=O)N1CCN(C(=S)Nc2cc(S(=O)(=O)N3CCOCC3)ccc2Cl)CC1 | 2% | -7% | ? | 1% | 18µM*
SMILES | TDP1 block | Gal4-VP16 FLuc | TDP1 cell CPT | RORg inh | TDP1 cell noCPT
COc1ccc(S(=O)(=O)c2ccc(OC)cc2)cc1 | 1% | -1% | ? | 10% | -28%
COc1ccc(C(=O)CCS(=O)(=O)c2ccc(C)cc2)cc1OC | 3% | 4.5µM* | 3.7µM* | 2.8µM* | 3.3µM*
CCCCc1nc2cc(C(=O)N3CCN(c4nc(C)cnc4C)CC3)ccc2o1 | 7% | -16% | ? | ? | ?
Cc1nc(C#N)nc(Oc2ccccc2)c1Cl | . | . | -13% | . | -24%
CC(=O)c1c(C)[nH]c(C(=O)CSc2nnc(-c3ccco3)o2)c1C | 8% | -3% | ? | 29% | 15µM*
O=C(NCC1CCCN1S(=O)(=O)c1cccs1)C(=O)Nc1ccc(F)cc1F (stereo not drawn) | 0% | . | ? | . | ?
CC(Oc1ccc(C(C)(C)C)cc1)C(=O)NCC(c1ccco1)N1CCCC1 (stereo not drawn) | 2%[56.1 µM] | . | 23µM* | . | 21µM*
O=C(CN1c2ccccc2Sc2ccccc21)NNC(=S)Nc1ccc(Cl)cc1 | . | ? | 0% | 10µM* | -15%
CCN(CC)CCCN(C(=O)c1ccc(OC)cc1)c1nc(-c2ccc(OC)cc2)cs1 | . | 0% | ? | -7% | ?
COc1ccccc1NC(=O)CSc1nnc(Cc2cccn2C)n1CCc1ccccc1 | 5% | -4% | -28% | 35% | ?
O=C(NNC(=O)c1cc(-c2cccc(Br)c2)nc2ccccc12)c1csc(N2CCOCC2)n1 | . | . | -22% | . | -20%
CCOc1ccc(CCNC(=O)c2nnn(CC(=O)Nc3c(C)cc(C)cc3C)c2N)cc1OCC | -3% | 1% | -14% | -21% | 5%
CCCN1Cc2cccc(C(=O)Nc3ccc(OC)c(OC)c3)c2C1=O | . | . | 14% | . | -4%
CN(C)CCCn1c(=O)n(CCc2ccccc2)c(=O)c2c3c(sc21)CCCCC3 | 6% | -17% | ? | -11% | 23µM*
CCc1nnc(NS(=O)(=O)c2ccc(N/C=C/C(=O)c3ccc(OC)cc3)cc2)s1 | -4% | -10% | -16% | 21% | 10%
CCN(CCCNC(=O)c1cc2c(=O)[nH]c3ccc(C)cc3c2s1)c1ccc(C)cc1 | 4% | . | ? | . | ?
COc1ccc(NC(=O)c2noc3c2CCC3)cc1 | 14µM* | 13% | -11% | -41% | ?
NCCCC[C@@H](N)C(=O)O | 6% | -2% | 9% | -10% | -21%
C=CCC1(CC=C)CCCN1C(=O)c1ccc2oc(CCCC)nc2c1 | . | . | 12µM* | . | 10µM*
COc1ccc(S(=O)(=O)N2CCCCC2c2cc(C(=O)Nc3ccc(F)c(Cl)c3)no2)cc1 (stereo not drawn) | . | . | 16µM* | . | 16µM*
Cc1oc(-c2ccccc2)cc1C(=O)Nc1cccc(/C=C\C(=O)O)c1 | 5% | -5% | -28% | 45% | ?
CC1CC(C)C(=NNC(N)=O)C(C(O)CC2CCC(=O)NC2=O)C1 (stereo not drawn) | . | . | 1.6µM* | . | 2.3µM*
COc1ccc(NS(=O)(=O)c2cccc(C(=O)OCC(=O)N3CCN(c4ccc(OC)cc4)CC3)c2)cc1 | . | . | 13µM* | . | 13µM*
